“And” between values parts separate entries of the source, which are not always exact repeats. Identical values can stand only once. Some structures have more than one record in an assay (separate samples or runs), and their calls can disagree. The source made the active and inactive calls. Rule for the calls: active = hit-call score of the fitted dose curve at least 0.9, where 1 is the maximum; inactive = score below 0.9.

The AC50 is the concentration at which the activity in the assay is half-maximal.

Details in all cases: mRNA level, 48 h; actives raise or lower the signal
Read-out in experiment [1]: Cytochrome P450 3A7 (Homo sapiens) (UniProt P24462)
The experiment can be described thus: LTEA_HepaRG_CYP3A7: Life Technologies and Expression Analysis (LTEA) Assay for CYP3A7 using HepaRG (AID 2283492). In short, it runs like this: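 Human HepaRG liver cells, 48 h post-plating, switched to serum-free induction medium and exposed in duplicate for 48 h. Dosing: 100 uM top, half-log dilutions, 8 points, 0.5% DMSO vehicle. Read-out: CYP3A7 mRNA, gain or loss fitted against DMSO baseline.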

Read-out in experiment [2]: CYP3A5 (gene 1577)
As to the kind of experiment: LTEA_HepaRG_CYP3A5: Life Technologies and Expression Analysis (LTEA) Assay for CYP3A5 using HepaRG (AID 2283493). A digest of the protocol:
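mRNA induction or loss of CYP3A5 assessed in HepaRG after 48 h dosing, 100 uM top concentration, duplicate wells; TaqMan qRT-PCR with ACTB, GAPDH, POLR2A normalization; 0.5% DMSO as negative control.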

Read-out in experiment [3]: Fatty Acid-Binding Protein 1 (FABP1), FABP1 (gene 2168)
The experiment can be described thus: LTEA_HepaRG_FABP1: Life Technologies and Expression Analysis (LTEA) Assay for Fatty Acid-Binding Protein 1 (FABP1) using HepaRG (AID 2283494). A digest of the protocol: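 Differentiated human HepaRG cells exposed 48 h in serum-free induction medium to eight half-log concentrations up to 100 uM (0.5% DMSO), duplicate. FABP1 mRNA by qRT-PCR, normalised to ACTB, GAPDH, POLR2A; bidirectional fitting against DMSO.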

Read-out in experiment [4]: Cytochrome P450 4A22 (Homo sapiens) (UniProt Q5TCH4)
The experiment can be described thus: LTEA_HepaRG_CYP4A22: Life Technologies and Expression Analysis (LTEA) Assay for Cytochrome P450 4A22 (CYP4A22) using HepaRG (AID 2283495). A digest of the protocol: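 Readout is CYP4A22 transcript induction or loss, quantified by qRT-PCR and normalized to ACTB, GAPDH and POLR2A. Human HepaRG cells receive test chemicals for 48 h at eight half-log concentrations from 100 uM in 0.5% DMSO.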

Read-out in experiment [5]: Cytochrome P450 7A1 (Homo sapiens) (UniProt P22680)
The experiment can be described thus: LTEA_HepaRG_CYP7A1: Life Technologies and Expression Analysis (LTEA) Assay for Cytochrome P450 7A1 (CYP7A1) using HepaRG (AID 2283496). In short, it runs like this: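 Gene expression endpoint in human HepaRG liver cells treated for 48 h with test chemicals (up to 100 uM, 0.5% DMSO). Values come from bidirectional concentration-response fitting versus DMSO.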

Read-out in experiment [6]: Glutamate-cysteine ligase catalytic (GCLC), GCLC (gene 2729)
As to the kind of experiment: LTEA_HepaRG_GCLC: Life Technologies and Expression Analysis (LTEA) Assay for Glutamate-cysteine ligase catalytic (GCLC) using HepaRG (AID 2283498). In short, it runs like this:
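Differentiated HepaRG cells exposed 48 h in serum-free induction medium, eight-point half-log series topping at 100 uM in 0.5% DMSO, duplicates. GCLC mRNA by qRT-PCR normalized to ACTB, GAPDH and POLR2A, fitted bidirectionally versus DMSO.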

Read-out in experiment [7]: growth arrest and DNA damage 45 (GADD45G), GADD45G (gene 10912)
As to the kind of experiment: LTEA_HepaRG_GADD45G: Life Technologies and Expression Analysis (LTEA) Assay for growth arrest and DNA damage 45 (GADD45G) using HepaRG (AID 2283499). In short, it runs like this: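 Gain or loss of GADD45G mRNA, quantified by TaqMan qRT-PCR against three housekeeping genes, is fitted in both directions relative to 0.5% DMSO. Human HepaRG cultures receive test chemical for 48 h at up to 100 uM.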

Read-out in experiment [8]: Glutamate-cysteine ligase regulatory (GCLM), GCLM (gene 2730)
The experiment can be described thus: LTEA_HepaRG_GCLM: Life Technologies and Expression Analysis (LTEA) Assay for Glutamate-cysteine ligase regulatory (GCLM) using HepaRG (AID 2283500). A digest of the protocol: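 Human liver HepaRG cultures receive test chemicals for 48 hours at up to 100 uM in 0.5% DMSO. GCLM expression is measured by qRT-PCR and analysed for increases or decreases against vehicle.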

Read-out in experiment [9]: Glutathione S-transferase M3 (GSTM3), GSTM3 (gene 2947)
The experiment can be described thus: LTEA_HepaRG_GSTM3: Life Technologies and Expression Analysis (LTEA) Assay for Glutathione S-transferase M3 (GSTM3) using HepaRG (AID 2283501). A digest of the protocol: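 HepaRG, plated 48 h, then serum-free induction medium; test chemical 48 h, duplicate; 100 uM top, half-log x8, 0.5% DMSO. Read-out: GSTM3 mRNA (TaqMan qRT-PCR, Fluidigm array). Bidirectional fit vs DMSO.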

Read-out in experiment [10]: Heat shock 70 kDa protein 1 (HSPA1A), gene 3303
The experiment can be described thus: LTEA_HepaRG_HSPA1A: Life Technologies and Expression Analysis (LTEA) Assay for Heat shock 70 kDa protein 1 (HSPA1A) using HepaRG (AID 2283502). A digest of the protocol:
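HSPA1A induction in human HepaRG liver cells is measured after 48 h of chemical treatment (100 uM maximum, 0.5% DMSO vehicle). Expression comes from qRT-PCR normalized to endogenous controls.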

Read-out in experiment [11]: Hypoxia-inducible factor 1-alpha (Homo sapiens) (UniProt Q16665)
The experiment can be described thus: LTEA_HepaRG_HIF1A: Life Technologies and Expression Analysis (LTEA) Assay for Hypoxia-inducible factor 1 (HIF1A) Trancription factor using HepaRG (AID 2283503).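 Note: HIF1A transcript by TaqMan qRT-PCR normalized to ACTB GAPDH and POLR2A.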 A digest of the protocol: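 HepaRG, 48 h exposure, 8-pt half-log series from 100 uM, 0.5% DMSO vehicle, duplicates. Readout: HIF1A transcript by qRT-PCR (Fluidigm array), housekeeping-normalised. Bidirectional curve fit vs DMSO baseline.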

Read-out in experiment [12]: 3-Hydroxy-3-Methylglutaryl-CoA Synthase 2 (HMGCS2), HMGCS2 (gene 3158)
As to the kind of experiment: LTEA_HepaRG_HMGCS2: Life Technologies and Expression Analysis (LTEA) Assay for 3-Hydroxy-3-Methylglutaryl-CoA Synthase 2 (HMGCS2) using HepaRG (AID 2283504). A digest of the protocol: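 HepaRG, plated 48 h then switched to serum-free induction media; cmpd 8-pt, max 100 uM, 1/2-log, 0.5% DMSO, n=2, 48 h. HMGCS2 mRNA by Fluidigm TaqMan qRT-PCR, ACTB/GAPDH/POLR2A norm; bidirectional fit vs DMSO.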

Read-out in experiment [13]: HGF (gene 3082)
The experiment can be described thus: LTEA_HepaRG_HGF: Life Technologies and Expression Analysis (LTEA) Assay for Hepatocyte Growth Facto (HGF) using HepaRG (AID 2283505). In short, it runs like this:
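Read-out is HGF transcript level by qRT-PCR, normalized to three housekeeping genes, fitted bidirectionally against 0.5% DMSO vehicle. Human HepaRG cells received test chemicals for 48 h at up to 100 uM.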

Read-out in experiment [14]: Insulin Like Growth Factor 1 (IGF1), IGF1 (gene 3479)
The experiment can be described thus: LTEA_HepaRG_IGF1: Life Technologies and Expression Analysis (LTEA) Assay for Insulin Like Growth Factor 1 (IGF1) using HepaRG (AID 2283506). A digest of the protocol:
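Using human HepaRG liver cells, IGF1 transcript induction or suppression is measured 48 h after dosing across eight concentrations capped at 100 uM. Values derive from bidirectional concentration-response fitting with DMSO as baseline.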

Read-out in experiment [15]: Intercellular Adhesion Molecule 1 (ICAM1), ICAM1 (gene 3383)
As to the kind of experiment: LTEA_HepaRG_ICAM1: Life Technologies and Expression Analysis (LTEA) Assay for Intercellular Adhesion Molecule 1 (ICAM1) using HepaRG (AID 2283507). A digest of the protocol: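 Readout is qRT-PCR mRNA level, normalized to three housekeeping genes and fitted bidirectionally against 0.5% DMSO vehicle. Human HepaRG cultures received compound for 48 h, top concentration 100 uM with half-log dilutions.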

Read-out in experiment [16]: Insulin-like growth factor-binding protein 1 (IGFBP1), IGFBP1 (gene 3484)
The experiment can be described thus: LTEA_HepaRG_IGFBP1: Life Technologies and Expression Analysis (LTEA) Assay for Insulin-like growth factor-binding protein 1 (IGFBP1) using HepaRG (AID 2283508). A digest of the protocol:
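Thawed HepaRG cells are plated for 48 h, switched to serum-free induction medium, then dosed in duplicate for another 48 h (100 uM top, half-log steps). Lysates in RLT go to qRT-PCR, and gain or loss of signal is fitted relative to vehicle.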

Read-out in experiment [17]: Interleukin 6 (IL6), IL6 (gene 3569)
As to the kind of experiment: LTEA_HepaRG_IL6: Life Technologies and Expression Analysis (LTEA) Assay for Interleukin 6 (IL6) using HepaRG (AID 2283509). A digest of the protocol: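 HepaRG cells exposed in duplicate for 48 h to eight half-log concentrations, top 100 uM, in 0.5% DMSO serum-free induction medium. mRNA measured by qRT-PCR, normalized to ACTB, GAPDH and POLR2A. Bidirectional fit versus DMSO.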

Read-out in experiment [18]: Interleukin 6 Receptor (IL6R), IL6R (gene 3570)
The experiment can be described thus: LTEA_HepaRG_IL6R: Life Technologies and Expression Analysis (LTEA) Assay for Interleukin 6 Receptor (IL6R) using HepaRG (AID 2283510).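 For AC50: TaqMan qRT-PCR signal normalized to ACTB GAPDH and POLR2A housekeeping genes.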 A digest of the protocol: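 Concentration-response in human liver HepaRG cells: eight concentrations from 100 uM downward by half-logs, 48 h exposure, 0.5% DMSO vehicle. IL6R mRNA change measured by qRT-PCR and fitted in both directions relative to vehicle.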

Read-out in experiment [19]: Potassium channel subfamily K member 1 (KCNK1), KCNK1 (gene 3775)
The experiment can be described thus: LTEA_HepaRG_KCNK1: Life Technologies and Expression Analysis (LTEA) Assay for Potassium channel subfamily K member 1 (KCNK1) using HepaRG (AID 2283511). A digest of the protocol: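 Differentiated HepaRG cells, 48 h exposure in serum-free induction medium with 0.5% DMSO; 8 concentrations, half-log from 100 uM, duplicate. KCNK1 mRNA by qRT-PCR, normalized to ACTB, GAPDH, POLR2A; bidirectional fit vs DMSO.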

Sequence of Hypoxia-inducible factor 1-alpha (Homo sapiens) (Q16665 whole entry, looked up): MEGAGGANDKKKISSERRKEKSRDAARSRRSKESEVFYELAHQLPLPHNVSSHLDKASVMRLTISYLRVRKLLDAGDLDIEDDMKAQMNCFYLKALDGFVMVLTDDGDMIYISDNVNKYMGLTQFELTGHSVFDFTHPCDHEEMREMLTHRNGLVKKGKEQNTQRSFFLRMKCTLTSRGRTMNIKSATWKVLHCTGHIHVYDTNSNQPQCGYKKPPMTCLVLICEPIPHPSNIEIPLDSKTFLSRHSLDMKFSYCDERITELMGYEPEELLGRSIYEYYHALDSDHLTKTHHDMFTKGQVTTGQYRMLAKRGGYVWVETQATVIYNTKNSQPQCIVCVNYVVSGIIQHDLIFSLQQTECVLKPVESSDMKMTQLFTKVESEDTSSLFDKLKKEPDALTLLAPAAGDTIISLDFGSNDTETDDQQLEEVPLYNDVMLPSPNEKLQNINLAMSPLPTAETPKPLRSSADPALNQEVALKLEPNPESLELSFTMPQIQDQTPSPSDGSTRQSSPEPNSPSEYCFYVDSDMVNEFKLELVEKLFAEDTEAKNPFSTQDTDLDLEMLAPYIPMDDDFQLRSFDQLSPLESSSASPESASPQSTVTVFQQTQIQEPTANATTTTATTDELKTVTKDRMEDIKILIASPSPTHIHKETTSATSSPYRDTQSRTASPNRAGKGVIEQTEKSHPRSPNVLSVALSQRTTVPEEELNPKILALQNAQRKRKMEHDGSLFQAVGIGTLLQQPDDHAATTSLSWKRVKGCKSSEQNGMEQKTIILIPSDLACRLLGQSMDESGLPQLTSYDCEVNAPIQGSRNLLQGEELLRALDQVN
Sequence of Cytochrome P450 3A7 (Homo sapiens) (P24462 whole entry, looked up): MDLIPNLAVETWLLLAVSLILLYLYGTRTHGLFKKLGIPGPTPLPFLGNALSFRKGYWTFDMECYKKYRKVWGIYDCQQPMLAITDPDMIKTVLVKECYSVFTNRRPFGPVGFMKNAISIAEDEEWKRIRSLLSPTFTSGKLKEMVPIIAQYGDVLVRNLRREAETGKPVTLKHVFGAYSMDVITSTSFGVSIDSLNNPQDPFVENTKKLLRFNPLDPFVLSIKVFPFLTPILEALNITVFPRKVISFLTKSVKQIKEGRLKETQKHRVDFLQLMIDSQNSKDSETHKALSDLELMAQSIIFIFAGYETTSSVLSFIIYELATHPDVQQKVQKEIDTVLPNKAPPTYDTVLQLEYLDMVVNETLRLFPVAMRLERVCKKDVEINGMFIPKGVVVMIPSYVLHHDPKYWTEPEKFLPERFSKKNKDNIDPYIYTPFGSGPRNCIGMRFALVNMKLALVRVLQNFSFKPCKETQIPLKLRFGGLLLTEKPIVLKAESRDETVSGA

As for `CC(C)N(C(=O)COc1nnc(C(F)(F)F)s1)c1ccc(F)cc1`, the molecule was classed as inactive in experiment [1], in experiment [2], in [4], in [6], in experiment [7] and in [8]. The molecule was classed as inactive in experiment [9], in experiment [10], in experiment [11], in experiment [13], in experiment [14] and in experiment [15]. The molecule was classed as inactive in experiment [16], in experiment [17], in experiment [18] and in experiment [19]. In addition, the AC50 in experiment [3] was 23 µM (active); in experiment [5], 24.7 µM (active); in [12], 50 µM (active).
`Clc1ccccc1-c1nnc(-c2ccccc2Cl)nn1`: the AC50 in experiment [1] was 6.87 µM (active); in experiment [3], 18.8 µM (active); in [5], 24 µM (active); in [8], 23 µM (active). The call in [2], in experiment [4], in [7], in [9], in experiment [10] and in experiment [11] was inactive. The outcome in [12], in experiment [13], in experiment [14], in experiment [15], in experiment [16] and in [17] was inactive. The outcome in [18] and in [19] was inactive.
`O=S(=O)(O)C(F)(F)C(F)(F)C(F)(F)C(F)(F)C(F)(F)C(F)(F)C(F)(F)C(F)(F)F`: the call in experiment [2], in experiment [3], in [5], in [6], in experiment [7] and in experiment [8] was inactive. The molecule was classed as inactive in experiment [9], in experiment [10], in experiment [11], in [12], in [13] and in [15]. The molecule was classed as inactive in experiment [16], in experiment [17], in experiment [18] and in experiment [19]. Moreover, the AC50 in experiment [3] is 94.2 µM (active) and 77 µM (active); in [4], 89.2 µM (active) [middle of 4 runs]; in [5] it was 94.4 µM (active) and 94 µM (active) and 75.4 µM (active); in experiment [7], 5.76 µM (active); in experiment [10] it was 19.9 µM (active); in experiment [12] it was 83.8 µM (active) and 92.2 µM (active) and 81.5 µM (active). Further, the AC50 in experiment [16] is 77.6 µM (active) and 50 µM (active); in experiment [18], 82.9 µM (active) and 90 µM (active).
With `COP(=S)(OC)Oc1ccc(SC)c(C)c1`, the molecule was called inactive in experiment [2], in experiment [3], in experiment [4], in experiment [5], in experiment [6] and in experiment [7]. In addition, the outcome in experiment [9], in [10], in experiment [11], in experiment [12], in experiment [13] and in experiment [14] was inactive. In addition, the outcome in experiment [15], in experiment [16], in experiment [17], in experiment [18] and in experiment [19] was inactive. For the same molecule, in experiment [8], the AC50 was 0.244 µM (active).
As to `O=C(Nc1ccccc1)Nc1cnns1`, the concentration at half-maximal activity (AC50) in experiment [1] was 50 µM (active); in [3], 65.5 µM (active); in experiment [4], 73.5 µM (active); in [5], 50 µM (active); in experiment [8], 80.3 µM (active); in [12], 73.7 µM (active). In addition, the AC50 in experiment [14] is 50 µM (active); in experiment [16] it was 83.5 µM (active). For the same molecule, the molecule was classed as inactive in [2], in experiment [6], in experiment [7], in experiment [9], in experiment [10] and in experiment [11]. Moreover, the result in [13], in [15], in experiment [18] and in [19] was inactive.
